# ELG1 DNA repair: blocks ELG1-dependent DNA repair in HEK293T cells; HEK293T ELG1-luciferase reporter, luminescence, 16 h; DNA damage induced by 5-fluorouridine; Potency, µM (doses to about 46.1 µM), usual class: inhibitors; actives 2.3% (n = 330,000); AID 504467; note: nearly all actives have a fitted effect of over 55% in size
#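 DMSO vehicle served as the neutral condition. Each well held 2,000 cells given 5-fluorouridine plus compound; after 16 hr at 37 °C/5% CO2, ONE-Glo was added and luciferase measured 30 min later.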
# VP16 counter: counter-screen for ROR gamma inhibitors: Gal4-VP16 reporter | Potency, µM (titrated, usually from 53.6 µM), hits mostly inhibitors | AID 2546 | Drosophila S2 Gal4-VP16 UAS-luciferase, luminescence, 20 h | actives 3.5% (n = 310,000);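 note: Gal4-VP16 expression switched on by copper sulfate through the metallothionein promoter; nearly all actives have a fitted effect of over 50% in size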
# RORgamma inh: blocks mouse ROR gamma transcriptional activity. actives 5.4% (n = 310,000). Potency, µM (doses to about 53.6 µM), usual class: inhibitors. P51450. Drosophila S2 Gal4-RORgamma UAS-luciferase reporter, 20 h. AID 2551; note: nearly all actives have a fitted effect of over 60% in size
# Target sequence (P51450 whole entry, looked up, the tested form may be a part): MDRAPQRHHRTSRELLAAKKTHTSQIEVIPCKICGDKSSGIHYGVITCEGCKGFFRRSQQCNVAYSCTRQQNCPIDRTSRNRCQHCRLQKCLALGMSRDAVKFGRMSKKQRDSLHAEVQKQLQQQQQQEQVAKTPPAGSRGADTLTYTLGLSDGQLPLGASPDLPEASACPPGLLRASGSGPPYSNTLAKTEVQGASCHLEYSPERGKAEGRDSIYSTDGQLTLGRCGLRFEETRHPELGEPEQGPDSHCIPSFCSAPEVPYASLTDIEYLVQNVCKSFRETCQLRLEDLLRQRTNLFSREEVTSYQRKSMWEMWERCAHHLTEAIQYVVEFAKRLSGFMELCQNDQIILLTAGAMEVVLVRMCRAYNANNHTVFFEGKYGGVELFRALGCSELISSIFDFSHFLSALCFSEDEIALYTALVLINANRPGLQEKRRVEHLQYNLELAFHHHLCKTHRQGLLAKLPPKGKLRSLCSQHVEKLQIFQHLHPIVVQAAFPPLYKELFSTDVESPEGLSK
#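 Compounds are pin-transferred onto Drosophila Schneider cells expressing a copper-inducible Gal4–ROR gamma transactivation domain fusion. After 1 hr, copper sulfate is added to 700 uM final; luciferase is read 20 hr later.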
# DT40 TDP1 no CPT: qHTS for Inhibitors of human tyrosyl-DNA phosphodiesterase 1 (TDP1): qHTS in cells in absence of CPT; DT40 Tdp1-/- hTDP1 cells, no CPT, ATP luminescence, 48 h; Potency, µM (doses to about 46.2 µM), hits mostly inhibitors; actives 15% (n = 420,000); AID 686978, 2013; note: nearly all actives have a fitted effect of over 55% in size
#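 Chicken DT40 Tdp1-/- cells complemented with human TDP1, screened without camptothecin (DMSO vehicle only), 400 cells/well. Compounds pin-transferred, cells incubated at 37 °C for at least 48 hr. Growth read as ATP-dependent luminescence (CellTiter-Glo, 30 min at RT).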
# DT40 TDP1 CPT: DT40-hTDP1 cell growth loss with CPT; chicken DT40 Tdp1-/-;hTDP1 cells + 20 nM CPT, ATP luminescence, 48 h; Potency, µM (doses to about 46.2 µM), usual class: inhibitors; actives 12% (n = 420,000); AID 686979; note: nearly all actives have a fitted effect of over 55% in size
#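 Cell growth measured by CellTiter-Glo luminescence after a minimum 48 h, 37 C compound exposure with 20 nM CPT in Tdp1-knockout DT40 cells stably expressing hTDP1, seeded 400/well; qHTS titration format.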
# IL-1B inflam inh: blocks inflammasome-driven IL-1 beta release | THP-1 LPS/ATP IL-1B secretion, AlphaLISA, 16 h; stronger effect = lower value | AID 743279 | actives 4.7% (n = 360,000) | activity change, % at 57.5 µM; in the data active = activity change below about -50%; inconclusive = mostly about -30% to -49%
#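 THP-1 cells pretreated 1 hr with compounds (up to 57.5 uM final), then stimulated with LPS (250 ng/mL final) plus ATP (1.25 mM final); secreted IL-1B measured by AlphaLISA after 16 hr, decreased signal indicating inhibition.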
# A number is an active result; – = inactive; ? = inconclusive; · = no result given; [ ] = remark or other dose. Compounds with a hit are over-represented: about 21% of the library has one in this group of screens. Unless noted, calls come from the whole dose curve; as a rule, active = well fitted curve in the direction sought with a large enough effect; inconclusive = small, poorly fitted or top-dose-only effect, or another doubt; inactive = no such curve, though single readings can be large; an effect the other way counts as inactive or inconclusive.
SMILES,ELG1 DNA repair,VP16 counter,RORgamma inh,DT40 TDP1 no CPT,DT40 TDP1 CPT,IL-1B inflam inh
CCOC(=O)C1(Cc2ccccc2C)CCCN(C(=O)CCn2nccc2C)C1 (stereo not drawn),–,–,–,13µM,?,–
NCCC(=O)N[C@H](Cc1cnc[nH]1)C(=O)O,·,–,–,–,–,·
COc1cccc(NC(=O)Nc2ccccc2C(N)=O)c1,–,–,–,–,–,–
CC1(C(=O)NS(=O)(=O)c2ccc(Cl)cc2)CCN1C(=O)c1ccc(C2CCCCC2)cc1 (stereo not drawn),·,·,·,–,–,–
N#CC1=C(N)OC2=C(CC/C2=C\c2ccccc2Cl)C1c1ccccc1Cl (stereo not drawn),?,?,–,21µM,?,-68
CCOC(=O)c1c(-c2ccccc2)csc1NC(=O)c1cc(-c2ccc(Cl)cc2)on1,·,·,·,–,–,·
COc1ccc(-n2ccnc2SCC(=O)NC2CCCC2)c(OC)c1,–,–,–,–,?,–
O=C(Cc1ccccc1)NNC(=S)Nc1ccc(Cl)cc1,–,?,?,–,–,–
C=CCN1C2CCCC1CC(NC(=S)Nc1ccc(Cl)cc1)C2 (stereo not drawn),–,–,–,?,23µM,–
CCOC(=O)c1ccc(-c2c(-c3ccc(OC)cc3)oc(=O)c3cc(OC)c(OC)cc23)cc1F,?,·,·,10µM,21µM,–
Cc1ccc(CN(CC(=O)NCCc2ccccc2)C(=O)CCCC(=O)Nc2cc(C)on2)cc1,–,–,–,?,–,–
COc1ccc(CCN(Cc2cc3cc(C)c(C)cc3nc2Cl)C(=O)C2CC2)cc1,–,–,–,21µM,26µM,–
O=c1cnc2cnc(OCc3ccccc3)nc2n1Cc1ccc(F)cc1,·,–,–,?,?,·
O=C(NCCN1CCCCC1)Nc1ccccc1Cl,–,–,–,–,–,–
COc1ccc(C(=O)c2c(N)sc3c2CCN(C(=O)OC(C)(C)C)C3)cc1,23µM,–,–,–,15µM,·
CC1CCN(C(=S)SCc2nc(N)nc(Nc3ccccc3)n2)CC1,?,–,–,–,–,–
O=[N+]([O-])c1cccc(-c2cc3ccccc3[nH]2)c1,?,?,–,–,–,–
CCOCCCNC(=O)c1cc(Sc2ccc(F)cc2)nc2ccccc12,18µM,–,?,?,?,–
C[C@H]1CN([C@@H](C)CO)S(=O)(=O)c2ccc(C3=CCCC3)cc2O[C@@H]1CN(C)C(=O)C1CCCCC1,·,·,·,–,–,-51
Cc1nc(NCCO)c2nc(-c3ccccc3)n(CCN(C)C)c2n1,·,–,–,·,·,·
CCS(=O)(=O)N1CCc2cc(C(=O)Nc3ccc(OC)c(Cl)c3)ccc21,·,·,·,18µM,?,·
COc1cc(C2Nc3ccc4ncccc4c3C3=C2C(=O)CC(C)(C)C3)cc(OC)c1O (stereo not drawn),?,–,–,?,?,–
COc1ccc(C(C(=O)NC2CCCC2)N(C(=O)c2snc(C(N)=O)c2N)C2CCCC2)cc1OC (stereo not drawn),–,–,–,–,–,–
CN(C)c1ccc(-c2nc(N3CCNCC3)c3ccccc3n2)cc1,·,–,?,?,?,·
Cc1ccccc1N=Nc1c(C)[nH]n(-c2ccccc2)c1=O,–,–,–,–,–,–
SMILES,ELG1 DNA repair,VP16 counter,RORgamma inh,DT40 TDP1 no CPT,DT40 TDP1 CPT,IL-1B inflam inh
Cc1ccoc1C(=O)Nc1cccc2ccccc12,?,?,–,21µM,9.2µM,–
O=C(Nc1ccc(-c2nc3cc(NC(=O)c4ccccc4F)ccc3o2)cc1)c1ccccc1F,·,·,·,13µM,14.6µM,·
CCCn1c(=S)[nH]c2ccccc2c1=O,–,7.94µM,2.82µM,?,–,–
CCOC(=O)C1CCN(C(=O)CN2C(=O)c3cccnc3Oc3ccccc32)CC1,–,–,–,–,–,–
CCCCCCCCCCCCCCCCCCNC(=O)OC1CCN(C(=O)OC[C@H](COC(=O)N(Cc2cccc[n+]2CC)C(=O)c2ccccc2OC)OC)CC1,·,·,·,12µM,12µM,·
Cc1ccc(C(CC(=O)O)NC(=O)CCNC(=O)c2ccco2)cc1 (stereo not drawn),–,·,·,–,–,–
COc1ccccc1NC(=O)CSc1nnc2c3ccccc3n(C(C)C)c2n1,·,·,·,4.6µM,3.7µM,·
Cc1ccc(NC(=O)CN(C)C(=O)COC(=O)c2ccc(NC(=O)CC#N)cc2)cc1,–,·,·,–,–,–
Cc1ccc(C(C)C)cc1OCC(=O)NC1CCCCCCC1,–,·,·,?,18µM,-57
COc1cccc(N2CCN(CC(=O)NC3=Nc4ccccc4N=C(C)C3c3ccccc3)CC2)c1 (stereo not drawn),?,–,–,?,?,·
